Screening results (PubChem)
HT1080NT lethal – kills 2HG-producing HT-1080-NT fibrosarcoma cells | HT-1080-NT fibrosarcoma viability, CellTiter-Glo ATP luminescence, 48 h | Potency, µM (series often up to 46.1 µM), for inactives: at the highest dose activity, negative = less viability, actives largely listed as cytotoxic | 360,000 tested, 1.6% active | AID 686970;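 further: NT is the 2HG producing partner of a matched IDH1 knockdown line; 0% = DMSO-treated cells and -100% = media-only wells without cells; nearly all actives have a fitted effect of over 55% in size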
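Read-out is CellTiter-Glo luminescence after 10 minutes at room temperature, following 48 hours' compound treatment of HT-1080-NT cells (750 cells/well, RPMI, 5% FBS, 37 degrees C).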
KB-V1 cytotox – kills drug-selected multidrug resistant KB-V1 cells. KB-V1 MDR cells viability, CellTiter-Glo, 72 h. Potency, µM (titrated, usually from 46.1 µM), actives largely listed as cytotoxic. 400,000 tested, 3.4% active; further: on the % scale 0 is the no-effect control and ±100 the full control effect; nearly all actives have a fitted effect of over 60% in size
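Following 72 h at 37 degrees C with compound, KB-V1 cell viability was read by CellTiter-Glo luminescence, medium being phenol-red-free DMEM plus 10% FBS; concentration-response parameters came from normalized, curve-fitted qHTS data.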
KB-3-1 tox – KB-3-1 parental cell cytotoxicity; KB-3-1 viability, CellTiter-Glo ATP luminescence, 72 h; 400,000 tested, 1.4% active; Potency, µM (series often up to 46.1 µM), hits mostly cytotoxic; AID 1347075; further: on the % scale 0 is the no-effect control and ±100 the full control effect; nearly all actives have a fitted effect of over 60% in size
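Using CellTiter-Glo luminescence, growth of non-resistant KB-3-1 adenocarcinoma cells is assessed 72 h after pin-tool compound addition at 37 °C. Normalized responses across the concentration series yield fitted curves.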
HT1080 IDH1KD tx – toxicity to HT-1080 IDH1 knockdown cells (counter line). HT-1080 IDH1 knockdown viability, ATP luminescence, 48 h. Potency, µM (titrated, usually from 46.1 µM), for the others: top-dose activity, negative = toxicity, usual class: cytotoxic. 360,000 tested, 2% active;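 further: 0% = DMSO wells and -100% = cell-free medium wells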
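Assay cells: HT-1080 with IDH1 knockdown, 750 per well, RPMI/5% FBS. Exposure: 48 h at 37 °C following 2 h pre-incubation. Read: CellTiter-Glo luminescence; fitted concentration-response, curve class assigned.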
SW480 rereplic – induces DNA re-replication in SW480 colon adenocarcinoma cells; SW480 DNA re-replication, Hoechst DNA content imaging, 48 h; Potency, µM (top dose mostly 46.1 µM), for inactives: at the highest dose re-replication activation, hits mostly activators; 340,000 tested, 1.8% active; AID 624297; further: % of control where 0% means no effect; nearly all actives have a fitted effect of over 55% in size
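Image-based DNA-content assay: after two days of treatment, nuclei were labelled with the DNA dye Hoechst and imaged, and hits were compounds raising the count of nuclei showing high fluorescence intensity.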
MCF10A rerep – DNA re-replication induction in MCF 10a cells | AID 624296 | MCF 10A DNA re-replication, Hoechst nuclear intensity, 48 h | 350,000 tested, 2.9% active | Potency, µM (doses to about 46.1 µM), inactives show at the top dose activity, positive = re-replication, most hits filed as activators; further: % of control where 0% means no effect; nearly all actives have a fitted effect of over 50% in size
Active calls of the source: *; i = inactive; ? = inconclusive; . = no result shown; [ ] = dose if it differs, or a comment. A selection: hits, their analogues and other compounds. The true share with any hit is near 8%. The call rests on the fitted dose curve; in most records, active means well fitted curve in the direction sought with a large enough effect; inconclusive means small, poorly fitted or top-dose-only effect, or another doubt; inactive means no such curve, though single readings can be large; an effect the other way counts as inactive or inconclusive. Potency means the concentration at half of the fitted maximal effect.

SMILES | HT1080NT lethal | KB-V1 cytotox | KB-3-1 tox | HT1080 IDH1KD tx | SW480 rereplic | MCF10A rerep
Cc1ccc(-c2nc(-c3ccccn3)no2)cc1Cl | ? | i | ? | ? | -5% | 2%
Cc1ccc(CNS(=O)(=O)c2cn(C)cn2)cc1 | 7% | i | i | 5% | 3% | -10%
O=C(O)c1ccccc1C(=O)N(c1ccccc1)c1ccccc1 | 2% | i | ? | -2% | -1% | 7%
CCOc1ccccc1-c1cc(-c2n[nH]c(=S)n2CC)c2ccccc2n1 | -6% | i | i | 1% | 21% | 31%
Cc1nc(NCCN2CCOCC2)c2nnn(Cc3ccccc3Cl)c2n1 | 13% | 6.5µM* | i | -1% | 2% | 1%
NC(=O)CSc1nc2cc([N+](=O)[O-])ccc2n1-c1cccc(C(F)(F)F)c1 | 2% | 6.5µM* | i | 1% | -2% | 4%
CCN(CC)S(=O)(=O)c1ccc2oc(C(=O)NCC3COc4ccccc4O3)c(C)c2c1 (configuration not stated) | -30% | ? | i | ? | 15% | 21%
Cc1ccc(C(=O)N/N=C(/CC(=O)c2cccs2)C(F)(F)F)cc1 | 26µM* | ? | ? | ? | -3% | 18µM*
Cc1ccc2c(c1)c(C)cc[n+]2Cc1ccccc1 | 1% | i | 8.2µM* | ? | 1% | 1%
O=C(OCc1ccc(Br)cc1)c1cc([N+](=O)[O-])ccc1N1CCOCC1 | ? | 1.3µM* | 5.8µM* | 2.6µM* | . | .
CCOC(=O)c1csc(NC(=O)c2cc(-c3ccccn3)nc3ccccc23)n1 | 8% | i | i | 10% | ? | -6%
Cc1cccc(C)c1OCC(O)CN(Cc1ccccc1O)C1CCCCC1 (configuration not stated) | 9.2µM* | ? | ? | ? | ? | ?
CCc1nccn1S(=O)(=O)c1ccc(OC)c(OC)c1 | 4% | i | i | -4% | -1% | -3%
CSc1nc2ccccc2cc1/C=C(\C#N)c1cccc(Cl)c1 | 4.6µM* | ? | 21µM* | 4.6µM* | ? | 8.2µM*
O=C1NCCN(Cc2cccc(Oc3ccccc3)c2)C1CC(=O)N1CCCCO1 (configuration not stated) | -4% | ? | i | -4% | 21% | 16%
CCc1ccc(N(CC(=O)NC2CCCCC2)C(=O)CNC(=O)c2ccco2)cc1 | 16% | i | i | 11% | -3% | -1%
CC(=O)N1CCN(Cc2nc3cc([N+](=O)[O-])ccc3n2C)CC1 | 1% | i | i | 3% | 2.9µM* | 0%
O=C(Cc1ccc(Cl)cc1)Nc1ccccc1Sc1ccccc1 | -13% | 23µM* | ? | -6% | 6% | ?
CCCCOc1ccc(CNC(=O)c2cccc(NC(=O)N3CCSc4ncccc43)c2)cc1 | . | i | ? | . | . | .
COC(=O)c1nn(-c2cccc(C)c2)c2nnc(Cc3ccccc3)c(=O)n12 | 11% | i | i | 12% | ? | 0%
COc1cc(C)nc(OCCNC(=O)COc2ccc(Cl)cc2C)n1 | 0% | i | i | -7% | 7%[9.22 µM] | 1%
O=C(Nc1ccc([N+](=O)[O-])cc1)Nc1ccc(OC(F)F)c(Cl)c1 | ? | 4.6µM* | 5.8µM* | ? | 18µM* | ?
CCOc1ccc(NC(=O)c2c(NC(=O)CNCCN3CCOCC3)sc3c2CCC3)cc1 | -4% | i | i | -23% | 7.3µM* | -7%
Cn1cncc1C#Cc1c(-c2ccc(S(C)(=O)=O)cc2)sc2ccccc12 | -1% | i | i | 1% | 0.73µM* | ?
COc1ccc(CCNS(=O)(=O)c2cc3c4c(c2)CCN4C(=O)CC3)cc1OC | 2% | i | i | 1% | 2% | 0%
SMILES | HT1080NT lethal | KB-V1 cytotox | KB-3-1 tox | HT1080 IDH1KD tx | SW480 rereplic | MCF10A rerep
COc1ccc(C(=O)c2c(C(F)(F)F)oc3c2C(=O)c2ccccc2C3=O)cc1OC | 9.2µM* | 9.2µM* | 9.2µM* | ? | 0.73µM* | ?
O=C(CC(C(=O)O)c1ccccc1)c1cccs1 (configuration not stated) | -3% | i | i | 0% | -9% | 0%
Cc1ccc(Cc2c(-c3ccccc3)nc3c4ccccc4ccn23)cc1 | -4% | i | i | -2% | . | .
O=C1NC(=O)C(c2cn(-c3ccccc3)nc2-c2ccc(F)cc2)N1 (configuration not stated) | -13% | i | i | -8% | ? | 18µM*
O=C(Nc1ccncc1)c1ccc(Cl)c(S(=O)(=O)N2CCc3ccccc32)c1 | ? | ? | ? | ? | -340% | ?
CN(C)CCCN(C(=O)c1cc(Cl)sc1Cl)c1nc2cc3c(cc2s1)OCO3 | ? | ? | i | ? | 24% | ?
CCCC1(c2ccccc2)NC(=O)N(CC(=O)NCc2ccc(C)cc2)C1=O (configuration not stated) | -2% | i | i | 1% | 0% | -25%
CCN(CC)C1=CC(=[N+]2CCCC2)CC(C)(C)C1 | ? | i | ? | ? | 1% | 0%
O=C(N/N=C/c1ccc2c(c1)OCO2)c1cc(-c2ccco2)nc2ccccc12 | 4.1µM* | ? | ? | 3.7µM* | 15µM* | ?
O=C(CN1CCN(S(=O)(=O)c2ccc3ccccc3c2)CC1)Nc1ccc2c(c1)CCC2 | 1% | 18µM* | i | 10% | 22% | 11%
COc1ccc(OC)c(S(=O)(=O)N2CCC(C(=O)N3CCN(Cc4ccccc4)CC3)CC2)c1 | 0% | ? | i | -5% | -2% | 1%
COc1ccc(C(=O)CC(=O)c2ccc(C(C)(C)C)cc2)cc1 | 1% | ? | i | -17% | -3% | ?
Cc1ccc(N/N=C(/Sc2nnnn2-c2ccccc2)C(=O)c2ccccc2)cc1 | 0% | 21µM* | i | -4% | -4% | ?
CCCCNC(=S)Nc1ccccc1Cc1ccccc1 | -5% | ? | ? | -12% | 0% | -1%
O=C(CC1(O)C(=O)Nc2ccccc21)c1cccc(-n2cccc2)c1 (configuration not stated) | -1% | i | i | 10% | ? | 1.5µM*
